Results taken from publication PMC12864922, “TDP-43 directly inhibits mRNA accumulation in neurites through modulation of mRNA stability”.
Residue numbers refer to the chain shown, from its start. In all, about 9,900 sequences were measured (“r (bound/input frequency ratio)”: median about 0.7, highest 2% from about 6.5 on). Only a selection was taken, and the highest values are over-represented in it overall.

B1: ENSMUSG00000031028.245|Tub (ssRNA)
RNA: GGGAGUUCUACAGUCCGACGAUCGCUUCGAUAUCCGCAUGCUAGCCCUCCAUUGGGAUGGCACCACUCAUCUGGUGGGCUUGGGAACUCCAAGCUCUUGCCUGUGUGCCAUCUGUGAGAAGCUUCUUGGAGCUGAGACACCAGAGGGAAGCAAAGAGCAUUUAGACAUUGCUUUUUGCUUUGAAAUAGAUAUGUUUGGAAACGCUAAGUAGAAGUUUAAAAAGUAGAGUCAUGUAGAGUCAUGCUUUGAAUAUGUGGGUCAUGCUUUAGAUAUGAAGAGGCUAUGCAGGUAAGGAGGCUGGAUCUCUUGCGGUCGCACUAGUGUGGAAUUCUCGGGUGUCAAGG
B2: ENSMUSG00000028439.189|Fam219a|1:11;21:28 (ssRNA)
RNA: GGGAGUUCUACAGUCCGACGAUCGCUUCGAUAUCCGCAUGCUAACACACACACAUGUACCCGACACACACAUGAGCCUAUCUGUCCAGGGAACCAGAUUGGUGUCCGAGAUGAGGAAAUGGCUGUGGCCUGGGAAAUCAGUGAGAGGCCGCUUGGGAAUGAGAAUGCAGUGGACUGAAAGCACAGCCUGGCCAUCUGGAACCUGGGUUCUGGUCCCAGCCUCGGCAUUCUCCCUGAGCUCCUAAGCAAUUCCCAGGCUUCUCUAGGGCUUCAGUUCUCACAACUGGAAAAUAAAGAGUAGCUGCUCUUGCGGUCGCACUAGUGUGGAAUUCUCGGGUGUCAAGG
B3: ENSMUSG00000031028.94|Tub (ssRNA)
RNA: GGGAGUUCUACAGUCCGACGAUCGCUUCGAUAUCCGCAUGCUAAGCUCUGGUGGUCAGCAGAAAGCACUCCCACUUCAAAAGGGCCCAUUAGGCCCAAAGGGGGUUAGGAGUGGUAGGGAUAGGUGCGUGGCAGGUCCCUGCUAGGAUUGCAGGGGCCUGGCCAUGUGUAUUAGCUGGAGGCUUAGAAUGCUAGCUCAUUUGUUGCUACAGAUUUGCCCAGUGCUUGCACACGUAAGAACCCAGCUCUCAAGGCCAAAUAUCUGAGUGGAUGGGGAUGAUAGGAGUCAUCCAGUAGACUCCCUCUCUUGCGGUCGCACUAGUGUGGAAUUCUCGGGUGUCAAGG
B4: ENSMUSG00000058297.426|Spock2 (ssRNA)
RNA: GGGAGUUCUACAGUCCGACGAUCGCUUCGAUAUCCGCAUGCUAGUGGCAGGCCCCAGGGGUCCAGAAGUUUGUCCCUCUCUAAAACGCUCCCCACCCCAUACUGCUUUUCACCCCACUGAGACCGAGUCCCACAAAGGUAGGCAGAACAGCUGUUCCUGGUGGGGCUGAAGGUUCCCAAGUAGCUUCUAGUUAAGCAAGCUUCGUGUUUCCUCAGGAGCAAGGUCACACAGGUCAGAUUAUUGUCGGUCCUGCGGGCCUCAUCCUUGAAUAAGCUGCCUGCCCAGUUCCUCCAUCCGUGUUCCCUCUUGCGGUCGCACUAGUGUGGAAUUCUCGGGUGUCAAGG
B5: ENSMUSG00000061578.1443|Ksr2|85:89;180:184 (ssRNA)
RNA: GGGAGUUCUACAGUCCGACGAUCGCUUCGAUAUCCGCAUGCUAGCAAGUAGGAUGGAUGGAUGAGUGAGUGGAUAGGUAGGUAUAUAAAUGGAUGGAUGGGUGAUGGAUGGGUAAAUGAAUGGAUAGCAUACUGAAUGAAUGGAUGAUGGAUGAAUGGAUGGGUAGGUGGGUAGAUAGGUAUAUGAAUGAAUGGAUGAAUGGAUGGGUGAAUGGAUGGAUAGCAUACUGAAUAAAUGGAUGGAUGGAUGGAUUGAUUUGUGAAUGAAUGGAUGAAUGGAUGGGUAGGUGGGUGGAUGCAUAGGCUCUUGCGGUCGCACUAGUGUGGAAUUCUCGGGUGUCAAGG
B6: ENSMUSG00000061578.1440|Ksr2 (ssRNA)
RNA: GGGAGUUCUACAGUCCGACGAUCGCUUCGAUAUCCGCAUGCUAUAGAUGCCAAUCAGGAAGGCAAGUAGGAUGGAUGGAUGAGUGAGUGGAUAGGUAGGUAUAUAAAUGGAUGGAUGGGUGAUGGAUGGGUAAAUGAAUGGAUAGGUAUGUGAAUGAAUGGAUGAUGGAUGAAUGGAUGGGUAGGUGGGUAGAUAGGUAUAUGAAUGAAUGGAUGAAUGGAUGGGUGAAUGGAUGGAUAGGUAUGUGAAUAAAUGGAUGGAUGGAUGGAUUGAUUUGUGAAUGAAUGGAUGAAUGGAUGGGUACUCUUGCGGUCGCACUAGUGUGGAAUUCUCGGGUGUCAAGG
B7: ENSMUSG00000061578.1439|Ksr2 (ssRNA)
RNA: GGGAGUUCUACAGUCCGACGAUCGCUUCGAUAUCCGCAUGCUAUUGAUUUAGAUGCCAAUCAGGAAGGCAAGUAGGAUGGAUGGAUGAGUGAGUGGAUAGGUAGGUAUAUAAAUGGAUGGAUGGGUGAUGGAUGGGUAAAUGAAUGGAUAGGUAUGUGAAUGAAUGGAUGAUGGAUGAAUGGAUGGGUAGGUGGGUAGAUAGGUAUAUGAAUGAAUGGAUGAAUGGAUGGGUGAAUGGAUGGAUAGGUAUGUGAAUAAAUGGAUGGAUGGAUGGAUUGAUUUGUGAAUGAAUGGAUGAAUGGACUCUUGCGGUCGCACUAGUGUGGAAUUCUCGGGUGUCAAGG
B8: ENSMUSG00000061578.1444|Ksr2 (ssRNA)
RNA: GGGAGUUCUACAGUCCGACGAUCGCUUCGAUAUCCGCAUGCUAAGGAUGGAUGGAUGAGUGAGUGGAUAGGUAGGUAUAUAAAUGGAUGGAUGGGUGAUGGAUGGGUAAAUGAAUGGAUAGGUAUGUGAAUGAAUGGAUGAUGGAUGAAUGGAUGGGUAGGUGGGUAGAUAGGUAUAUGAAUGAAUGGAUGAAUGGAUGGGUGAAUGGAUGGAUAGGUAUGUGAAUAAAUGGAUGGAUGGAUGGAUUGAUUUGUGAAUGAAUGGAUGAAUGGAUGGGUAGGUGGGUGGAUGCAUAGGCAAGUACUCUUGCGGUCGCACUAGUGUGGAAUUCUCGGGUGUCAAGG
B9: ENSMUSG00000061578.1451|Ksr2|37:41;132:136 (ssRNA)
RNA: GGGAGUUCUACAGUCCGACGAUCGCUUCGAUAUCCGCAUGCUAGAUGGAUGGGUGAUGGAUGGGUAAAUGAAUGGAUAGCAUACUGAAUGAAUGGAUGAUGGAUGAAUGGAUGGGUAGGUGGGUAGAUAGGUAUAUGAAUGAAUGGAUGAAUGGAUGGGUGAAUGGAUGGAUAGCAUACUGAAUAAAUGGAUGGAUGGAUGGAUUGAUUUGUGAAUGAAUGGAUGAAUGGAUGGGUAGGUGGGUGGAUGCAUAGGCAAGUAGAUGAAUGAAUAUGUGGGUAGAAGGGUGAGUGGGUGGAUGAACUCUUGCGGUCGCACUAGUGUGGAAUUCUCGGGUGUCAAGG
B10: ENSMUSG00000061578.1441|Ksr2 (ssRNA)
RNA: GGGAGUUCUACAGUCCGACGAUCGCUUCGAUAUCCGCAUGCUACCAAUCAGGAAGGCAAGUAGGAUGGAUGGAUGAGUGAGUGGAUAGGUAGGUAUAUAAAUGGAUGGAUGGGUGAUGGAUGGGUAAAUGAAUGGAUAGGUAUGUGAAUGAAUGGAUGAUGGAUGAAUGGAUGGGUAGGUGGGUAGAUAGGUAUAUGAAUGAAUGGAUGAAUGGAUGGGUGAAUGGAUGGAUAGGUAUGUGAAUAAAUGGAUGGAUGGAUGGAUUGAUUUGUGAAUGAAUGGAUGAAUGGAUGGGUAGGUGGGCUCUUGCGGUCGCACUAGUGUGGAAUUCUCGGGUGUCAAGG
B11: ENSMUSG00000061578.1445|Ksr2 (ssRNA)
RNA: GGGAGUUCUACAGUCCGACGAUCGCUUCGAUAUCCGCAUGCUAGAUGGAUGAGUGAGUGGAUAGGUAGGUAUAUAAAUGGAUGGAUGGGUGAUGGAUGGGUAAAUGAAUGGAUAGGUAUGUGAAUGAAUGGAUGAUGGAUGAAUGGAUGGGUAGGUGGGUAGAUAGGUAUAUGAAUGAAUGGAUGAAUGGAUGGGUGAAUGGAUGGAUAGGUAUGUGAAUAAAUGGAUGGAUGGAUGGAUUGAUUUGUGAAUGAAUGGAUGAAUGGAUGGGUAGGUGGGUGGAUGCAUAGGCAAGUAGAUGAACUCUUGCGGUCGCACUAGUGUGGAAUUCUCGGGUGUCAAGG
B12: ENSMUSG00000061578.1446|Ksr2 (ssRNA)
RNA: GGGAGUUCUACAGUCCGACGAUCGCUUCGAUAUCCGCAUGCUAUGAGUGAGUGGAUAGGUAGGUAUAUAAAUGGAUGGAUGGGUGAUGGAUGGGUAAAUGAAUGGAUAGGUAUGUGAAUGAAUGGAUGAUGGAUGAAUGGAUGGGUAGGUGGGUAGAUAGGUAUAUGAAUGAAUGGAUGAAUGGAUGGGUGAAUGGAUGGAUAGGUAUGUGAAUAAAUGGAUGGAUGGAUGGAUUGAUUUGUGAAUGAAUGGAUGAAUGGAUGGGUAGGUGGGUGGAUGCAUAGGCAAGUAGAUGAAUGAAUACUCUUGCGGUCGCACUAGUGUGGAAUUCUCGGGUGUCAAGG
B13: ENSMUSG00000061578.1444|Ksr2|79:83;174:178 (ssRNA)
RNA: B8 RNA with G122C, U123A, A124U, U125A, G126C, G217C, U218A, A219U, U220A, G221C
B14: ENSMUSG00000061578.1442|Ksr2 (ssRNA)
RNA: GGGAGUUCUACAGUCCGACGAUCGCUUCGAUAUCCGCAUGCUAAGGAAGGCAAGUAGGAUGGAUGGAUGAGUGAGUGGAUAGGUAGGUAUAUAAAUGGAUGGAUGGGUGAUGGAUGGGUAAAUGAAUGGAUAGGUAUGUGAAUGAAUGGAUGAUGGAUGAAUGGAUGGGUAGGUGGGUAGAUAGGUAUAUGAAUGAAUGGAUGAAUGGAUGGGUGAAUGGAUGGAUAGGUAUGUGAAUAAAUGGAUGGAUGGAUGGAUUGAUUUGUGAAUGAAUGGAUGAAUGGAUGGGUAGGUGGGUGGAUGCUCUUGCGGUCGCACUAGUGUGGAAUUCUCGGGUGUCAAGG
B15: ENSMUSG00000061578.1448|Ksr2 (ssRNA)
RNA: GGGAGUUCUACAGUCCGACGAUCGCUUCGAUAUCCGCAUGCUAUAGGUAGGUAUAUAAAUGGAUGGAUGGGUGAUGGAUGGGUAAAUGAAUGGAUAGGUAUGUGAAUGAAUGGAUGAUGGAUGAAUGGAUGGGUAGGUGGGUAGAUAGGUAUAUGAAUGAAUGGAUGAAUGGAUGGGUGAAUGGAUGGAUAGGUAUGUGAAUAAAUGGAUGGAUGGAUGGAUUGAUUUGUGAAUGAAUGGAUGAAUGGAUGGGUAGGUGGGUGGAUGCAUAGGCAAGUAGAUGAAUGAAUAUGUGGGUAGAAGCUCUUGCGGUCGCACUAGUGUGGAAUUCUCGGGUGUCAAGG
B16: ENSMUSG00000061578.1450|Ksr2 (ssRNA)
RNA: GGGAGUUCUACAGUCCGACGAUCGCUUCGAUAUCCGCAUGCUAUAAAUGGAUGGAUGGGUGAUGGAUGGGUAAAUGAAUGGAUAGGUAUGUGAAUGAAUGGAUGAUGGAUGAAUGGAUGGGUAGGUGGGUAGAUAGGUAUAUGAAUGAAUGGAUGAAUGGAUGGGUGAAUGGAUGGAUAGGUAUGUGAAUAAAUGGAUGGAUGGAUGGAUUGAUUUGUGAAUGAAUGGAUGAAUGGAUGGGUAGGUGGGUGGAUGCAUAGGCAAGUAGAUGAAUGAAUAUGUGGGUAGAAGGGUGAGUGGGUGCUCUUGCGGUCGCACUAGUGUGGAAUUCUCGGGUGUCAAGG

Each binder was assayed against TDP-43 (Homo sapiens, UniProt Q13148 1-414) (assay: RNA Bind-n-Seq with designed 260-mer pool; 25 mM Tris-HCl, 150 mM KCl, 3 mM MgCl2, BSA (printed 500 mg/mL), 20 units/mL SUPERase IN; pH not stated; 500 nM RNA pool, 1 h, 4 C; TDP-43 5, 50, 500 nM; high values mean tight binding). Details: protein: recombinant; tags: SBP (GST cleaved off with PreScission; pGEX-GST-SBP).
Chain of TDP-43 (Q13148 whole entry): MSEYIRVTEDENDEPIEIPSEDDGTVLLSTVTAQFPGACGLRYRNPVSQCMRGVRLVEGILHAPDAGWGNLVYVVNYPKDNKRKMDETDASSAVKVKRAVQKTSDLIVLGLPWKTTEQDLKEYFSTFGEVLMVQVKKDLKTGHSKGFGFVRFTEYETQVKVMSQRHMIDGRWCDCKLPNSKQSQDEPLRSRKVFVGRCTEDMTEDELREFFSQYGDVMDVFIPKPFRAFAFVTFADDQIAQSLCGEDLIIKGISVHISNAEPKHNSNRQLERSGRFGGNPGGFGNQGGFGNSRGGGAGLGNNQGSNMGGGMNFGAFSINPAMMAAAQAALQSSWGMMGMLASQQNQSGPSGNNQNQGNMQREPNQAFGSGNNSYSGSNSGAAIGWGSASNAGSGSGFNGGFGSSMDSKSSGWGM
Method in brief: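 An in vitro-transcribed pool of 260-nt 3′ UTR oligos (500 nM) was incubated for 1 h at 4 °C with recombinant SBP-tagged TDP-43 at 5, 50 or 500 nM held on streptavidin beads. The buffer contained 25 mM Tris-HCl, 150 mM KCl, 3 mM MgCl2, BSA and SUPERase IN. Biotin-eluted bound RNA was sequenced, and binding, R, is each oligo's normalized read abundance in the bound sample over that in input.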

Row | Binder | binding signal
1 | B1 | 2.93 R (bound/input frequency ratio)
2 | B2 | 0.604 R (bound/input frequency ratio)
3 | B3 | 0.759 R (bound/input frequency ratio)
4 | B4 | 0.272 R (bound/input frequency ratio)
5 | B5 | 6.75 R (bound/input frequency ratio)
6 | B6 | 11.5 R (bound/input frequency ratio)
7 | B7 | 6.02 R (bound/input frequency ratio)
8 | B8 | 3.7 R (bound/input frequency ratio)
9 | B9 | 5.32 R (bound/input frequency ratio)
10 | B10 | 5.22 R (bound/input frequency ratio)
11 | B11 | 4.8 R (bound/input frequency ratio)
12 | B12 | 11 R (bound/input frequency ratio)
13 | B13 | 5.84 R (bound/input frequency ratio)
14 | B14 | 7.5 R (bound/input frequency ratio)
15 | B15 | 6.14 R (bound/input frequency ratio)
16 | B16 | 4.15 R (bound/input frequency ratio)
